Only a selection was taken, and hits are over-represented in it overall.
12-LOX inh: inhibitors of human 12S-lipoxygenase ALOX12. AID 1671190. purified 12hLO, xylenol orange hydroperoxide absorbance. actives 1.1% (n = 580,000). P18054. Potency, µM (series often up to 108 µM), actives largely listed as inhibitors
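Hydroperoxide product was detected by ferrous iron/xylenol orange as the 573 to 405 nm absorbance ratio. Arachidonic acid at 40 uM (final) was turned over for 30 min at room temperature by 150 nM human 12hLO, pH 7.0 Hepes buffer, after 15 min compound preincubation.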
HT1080NT lethal: kills 2HG-producing HT-1080-NT fibrosarcoma cells | HT-1080-NT fibrosarcoma viability, CellTiter-Glo ATP luminescence, 48 h | actives 1.6% (n = 360,000) | AID 686970 | Potency, µM (top dose mostly 46.1 µM), most hits filed as cytotoxic;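 further: NT is the 2HG producing partner of a matched IDH1 knockdown line; nearly all actives have a fitted effect of over 55% in size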
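Viability by CellTiter-Glo luminescence after 48 h compound exposure at 37C of HT-1080-NT cells (750/well, RPMI, 5% FBS). % activity scaled between DMSO wells and medium-only wells, then curve-fitted and categorized by curve class.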
IL-1B inflam inh: inflammasome signaling inhibition, IL-1 beta readout; THP-1 LPS/ATP IL-1B secretion, AlphaLISA, 16 h; active compounds read low; actives 4.7% (n = 360,000); activity change, % at 57.5 µM; in the data active means activity change below about -50%; inconclusive means mostly about -30% to -49%
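THP-1 cells pretreated 1 hr with compounds (up to 57.5 uM final), then stimulated with LPS (250 ng/mL final) plus ATP (1.25 mM final); secreted IL-1B measured by AlphaLISA after 16 hr, decreased signal indicating inhibition.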
HT1080 IDH1KD tx: toxicity to HT-1080 IDH1 knockdown cells (counter line) | HT-1080 IDH1 knockdown viability, ATP luminescence, 48 h | Potency, µM (highest dose often 46.1 µM), actives largely listed as cytotoxic | actives 2% (n = 360,000)
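In this qHTS, HT-1080 cells depleted of IDH1 are exposed for 48 h at 37 °C to compound titrations. Toxicity is scored from CellTiter-Glo luminescence, with DMSO as full viability and medium alone as none.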
DT40 TDP1 no CPT: qHTS for Inhibitors of human tyrosyl-DNA phosphodiesterase 1 (TDP1): qHTS in cells in absence of CPT | DT40 Tdp1-/- hTDP1 cells, no CPT, ATP luminescence, 48 h | Potency, µM (doses to about 46.2 µM), most hits filed as inhibitors | actives 15% (n = 420,000) | AID 686978, 2013; further: nearly all actives have a fitted effect of over 55% in size
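Chicken DT40 Tdp1-/- cells complemented with human TDP1, screened without camptothecin (DMSO vehicle only), 400 cells/well. Compounds pin-transferred, cells incubated at 37 °C for at least 48 hr. Growth read as ATP-dependent luminescence (CellTiter-Glo, 30 min at RT).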
TDP1 cell CPT: DT40-hTDP1 cell growth loss with CPT | chicken DT40 Tdp1-/-;hTDP1 cells + 20 nM CPT, ATP luminescence, 48 h | Potency, µM (titrated, usually from 46.2 µM), most hits filed as inhibitors | actives 12% (n = 420,000); further: nearly all actives have a fitted effect of over 55% in size
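Cell growth measured by CellTiter-Glo luminescence after a minimum 48 h, 37 C compound exposure with 20 nM CPT in Tdp1-knockout DT40 cells stably expressing hTDP1, seeded 400/well; qHTS titration format.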
Hits are given with their value; . = inactive; ? = inconclusive; / = no result shown; [ ] = remark or other dose. Unless noted, the call rests on the fitted dose curve; in most records, active means well fitted curve in the direction sought with a large enough effect; inconclusive means small, poorly fitted or top-dose-only effect, or another doubt; inactive means no such curve, though single readings can be large; an effect the other way counts as inactive or inconclusive.

SMILES	12-LOX inh	HT1080NT lethal	IL-1B inflam inh	HT1080 IDH1KD tx	DT40 TDP1 no CPT	TDP1 cell CPT
CCN(CC(=O)Nc1ccc2c(c1)OCCO2)C(=O)c1cc(Cl)nc2ccccc12	.	.	.	.	.	.
CCOc1ccc2ccccc2c1CNCCc1ccc(S(N)(=O)=O)cc1	?	.	.	.	?	.
Cc1nc(C)c(C(=O)N2CCOCC(O)(CN3CCCC3)C2)s1 (centres undefined)	.	/	/	/	/	/
COC(=O)Cc1c(C)c2ccc(OCC(=O)N3CCCC(C)C3)c(C)c2oc1=O (centres undefined)	.	.	.	.	?	26µM
CCN(CC)C(=O)c1ccc(COc2ccc(Cl)c(C)c2)o1	.	?	.	?	13µM	16µM
CC1(C)C2CCC1(C)C(NC(=O)COC(=O)c1ccc(S(C)(=O)=O)c([N+](=O)[O-])c1)C2 (centres undefined)	/	/	/	/	5.62µM	5.01µM
O=C(Cc1cccc2ccccc12)N/N=C1\CCCc2ccccc21	.	.	.	.	16µM	?
CC(NC(=S)NCCc1ccccc1)c1ccc(C(C)(C)C)cc1 (centres undefined)	40µM	/	/	/	/	/
COc1ccc(C(=O)Nn2c(SCC(=O)N3CCC(C)CC3)nc3ccccc3c2=O)cc1	.	?	-53	?	.	.
CC(=O)Nc1ccc(NS(=O)(=O)c2cc(-c3n[nH]c(=O)c4ccccc34)ccc2C)cc1	.	.	.	.	.	.
O=C(/C=C/c1cccc([N+](=O)[O-])c1)c1ccc([N+](=O)[O-])o1	.	5.8µM	-51.7	5.8µM	0.164µM	0.164µM
Cc1noc(C)c1-c1ccc2ncnc(N3CCN(C)CC3)c2c1	.	/	/	/	?	?
C[C@H](CO)N1C[C@H](C)[C@@H](CN(C)Cc2ccncc2)Oc2c(NC(=O)Cc3ccccc3)cccc2C1=O	.	?	.	14.6µM	?	?
COc1ccc(-c2ccc(NS(=O)(=O)c3ccccc3Cl)cc2)nn1	?	/	/	/	18µM	21µM
COc1ccc(-c2csc(NC(C)=O)n2)cc1OC	.	.	?	.	.	.
CCCNC(=O)C1(C)CCCN(C(=O)C2(c3ccc(Cl)cc3)CCCC2)C1 (centres undefined)	.	.	.	.	21µM	?
Cc1ccc(C(=O)NC(=S)NNC(=O)c2ccccc2O)cc1	.	?	.	?	?	?
CCOCCCNC(=O)CSCc1nc(-c2ccc(OC)c(OC)c2)oc1C	.	/	/	/	/	/
Cc1cc(C)c(S(=O)(=O)N2CCN(Cc3cccc4cccnc34)CC2)c(C)c1	.	/	/	/	/	/
COc1ccc2ccccc2c1/C=N/NC(=S)NCCN1CCOCC1	.	.	.	.	.	16.4µM
COC(=O)N1CCC2(CCN(Cc3ccc(C#N)cc3)CC2)CC1	.	/	/	/	?	1.64µM
COCCNc1nc(Nc2ccccc2Cl)c2sccc2n1	.	?	.	?	23.1µM	?
O=C(COc1ncnc2c(Cl)cc(Cl)cc12)Nc1ccc(Cl)cc1	.	/	/	/	/	/
CCCC(CCC)C(=O)NCc1nnnn1-c1ccc(OCC)cc1	.	/	/	/	/	/
CCCCN(C)C(=O)C1CCN(Cc2cccc(OCc3ccccc3)c2)CC1	5.6µM	.	?	.	?	?
CC(CC(=O)Nc1ccc(F)c([N+](=O)[O-])c1)c1ccccc1 (centres undefined)	.	.	.	.	?	?
Cc1c(/C=N/NC(=O)COc2ccccc2[N+](=O)[O-])c2ccccc2n1C	.	.	.	.	?	?
CCCCC[C@H]1CN(Cc2ccccc2)C(=O)[C@@H]1CC(=O)NCc1ccccc1	.	.	-51.5	.	14.1µM	11.2µM
